# Test results reported in PubChem BioAssay (EPA / NIEHS).
# Active and inactive are the calls of the source. The calls were made as follows: active = hit-call score of the fitted dose curve at least 0.9, where 1 is the maximum; inconclusive = response in the unintended direction; inactive = score below 0.9.
# Biological target: Peroxisome proliferator-activated receptor gamma (Homo sapiens) (UniProt P37231)
# Assay: OT_PPARg_PPARgSRC1_1440: Odyssey Thera (OT) 24-hour Protein-Complementation Assay for Peroxisome Proliferator-activated Receptor Gamma/ SRC-1 Co-activator (AID 2283388);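 also: nuclear to cytoplasmic ratio of reconstituted Venus YFP fluorescence in fixed imaged cells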
# Outline: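 Cells carrying the PPARg/SRC-1 fragment-complementation reporter receive compound for 24 hours, are fixed and counterstained with Draq5, then imaged. Increased nuclear relative to cytoplasmic YFP fluorescence above DMSO baseline indicates binding activity.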
# Chain of Peroxisome proliferator-activated receptor gamma (Homo sapiens) (P37231 whole entry, looked up): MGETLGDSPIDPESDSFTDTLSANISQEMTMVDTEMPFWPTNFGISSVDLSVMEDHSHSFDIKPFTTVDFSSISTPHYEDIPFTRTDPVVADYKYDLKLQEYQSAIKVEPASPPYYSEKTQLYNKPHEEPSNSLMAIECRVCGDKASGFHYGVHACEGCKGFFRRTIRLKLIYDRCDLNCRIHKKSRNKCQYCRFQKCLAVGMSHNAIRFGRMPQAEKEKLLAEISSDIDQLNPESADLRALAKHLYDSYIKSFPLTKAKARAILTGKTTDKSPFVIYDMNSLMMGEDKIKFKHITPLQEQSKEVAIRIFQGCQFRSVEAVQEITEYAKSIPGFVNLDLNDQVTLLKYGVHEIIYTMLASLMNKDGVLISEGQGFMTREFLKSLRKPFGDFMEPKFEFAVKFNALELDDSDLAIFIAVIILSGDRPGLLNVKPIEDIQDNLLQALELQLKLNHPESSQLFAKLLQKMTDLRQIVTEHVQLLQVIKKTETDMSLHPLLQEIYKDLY
row,SMILES,outcome
1,COCc1nnc(-c2ccc[n+]([O-])c2)n1-c1c(Cl)c(Cl)cc2[nH]c(=O)c(=O)[nH]c12,inactive
2,O=C(O)[C@H](O)[C@@H](O)C(=O)O,inactive
3,CCCCCCCCCCCCCCO,inactive
4,NC(=O)NN=Cc1ccc([N+](=O)[O-])o1,inactive
5,CCCCCOC(C)=O,inactive
6,O=c1[nH]cnc2c1ncn2[C@H]1CC[C@@H](CO)O1,inactive
7,OCC(CO)(CO)CO,inactive
8,C[C@@H](Oc1ccc(CNC(=O)c2cccnc2Oc2ccc3c(c2)OCO3)c(F)c1)C(=O)O,inactive
9,NC(N)=O,inactive
10,c1ccc2ncccc2c1,inactive
11,CC(C)CC(C)O (configuration not stated),inactive
12,OC(Cn1cncn1)(Cn1cncn1)c1ccc(F)cc1F,inactive
13,CC(=O)c1ccccc1,inactive
14,O=C(O)CO,inactive
15,O=C(O)c1cccc(C(=O)O)c1,inactive
16,Cc1ncc([C@@H](CCCCCCc2ccc3c(n2)NCCC3)CC(=O)O)cn1,inactive
17,C=CN1CCCC1=O,inactive
18,CCCCOC(=O)c1ccccc1,inactive
19,CC1(C)C(=O)N(Cl)C(=O)N1Cl,inactive
20,CCCCCCOC(=O)CC(CC(=O)OCCCCCC)(OC(=O)CCC)C(=O)OCCCCCC,inactive
21,CCCCCCCC1CCC(=O)O1 (configuration not stated),inactive
22,Cn1c(=O)c2[nH]cnc2n(C)c1=O,inactive
23,OC[C@H]1O[C@@](CO)(O[C@H]2O[C@H](CO)[C@@H](O)[C@H](O)[C@H]2O)[C@@H](O)[C@@H]1O,inactive
24,CCCc1ccccc1,inactive
25,NNC(=O)c1ccncc1,inactive
26,O=S1(=O)CCCO1,inactive
27,NC(=O)N(O)[C@@H]1COc2cc(OCc3ccccc3)ccc21,inactive
